Where “and” joins values, the source holds several entries; their conditions need not be identical. Identical values can stand only once. About 2,000 (36%) of roughly 5,500 compounds were called active. Not shown: some 18% with an inconclusive outcome. Cut-off read from the data, not from the text of the source: active = normalized growth mostly below about 0.91 (no sharp cut-off); inconclusive = no clear call, values can overlap the other calls; inactive = mostly above about 0.92. The list shows a part of the results.
Experiment: chemical genetic growth profiling, strain panel (AID 1159580);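 note: tested at 20 µM; growth read once vehicle control cultures reached saturation at 30 °C; 1 = growth at the plate median or of vehicle wells; lower values mean less growth of the strain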
Conditions: S. cerevisiae deletion strains, growth OD

Measured: normalized growth

CC(=O)[C@H]1CCC2C3CC=C4C[C@@H](O)CC[C@]4(C)C3CC[C@@]21C (stereo partly specified)
inactive: locus YAL013W, strain DEP1, stronger effect = lower value 0.999 | locus YAL021C, strain ccr4, stronger effect = lower value 0.958 | locus YAL030W, strain snc1, stronger effect = lower value 0.956 | locus YBL061C, strain skt5, stronger effect = lower value 0.981 | locus YBR009C, strain hhf1, stronger effect = lower value 0.929 | locus YBR021W, strain FUR4, stronger effect = lower value 0.962 | locus YBR023C, strain chs3, stronger effect = lower value 0.969 | locus YBR171W, strain sec66, stronger effect = lower value 0.996 | locus YBR229C, strain ROT2, stronger effect = lower value 1.01 | locus YBR231C, strain swc5, stronger effect = lower value 0.955 | locus YBR279W, strain paf1, stronger effect = lower value 0.981 | locus YCL011C, strain gbp2, stronger effect = lower value 0.947 | locus YCL016C, strain dcc1, stronger effect = lower value 0.95 | locus YCL029C, strain bik1, stronger effect = lower value 0.966 | locus YCR088W, strain abp1, stronger effect = lower value 1.02 | locus YDL005C, strain med2, stronger effect = lower value 1 | locus YDL035C, strain GPR1, stronger effect = lower value 0.863 | locus YDL040C, strain nat1, stronger effect = lower value 1.01 | locus YDL074C, strain BRE1, stronger effect = lower value 0.836 | locus YDL101C, strain DUN1, stronger effect = lower value 0.985 | locus YDL134C, strain PPH21, stronger effect = lower value 0.957 | locus YDL185W, strain tfp1, stronger effect = lower value 1.02 | locus YDL192W, strain arf1, stronger effect = lower value 1.02 | locus YDR001C, strain nth1, stronger effect = lower value 1.02 | locus YDR069C, strain doa4, stronger effect = lower value 0.965 | locus YDR101C, strain arx1, stronger effect = lower value 1.01 | locus YDR150W, strain NUM1, stronger effect = lower value 1.01 | locus YDR159W, strain sac3, stronger effect = lower value 0.927 | locus YDR162C, strain NBP2, stronger effect = lower value 0.958 | locus YDR297W, strain sur2, stronger effect = lower value 0.973 | locus YDR318W, strain mcm21, stronger effect = lower value 0.94 | locus YDR334W, strain swr1, stronger effect = lower value 1.03 | locus YDR335W, strain msn5, stronger effect = lower value 0.958 | locus YDR388W, stronger effect = lower value 0.981 | locus YDR502C, strain sam2, stronger effect = lower value 0.943 | locus YEL003W, strain gim4, stronger effect = lower value 0.938 | locus YEL037C, strain rad23, stronger effect = lower value 0.976 | locus YEL061C, strain CIN8 (second series), stronger effect = lower value 1.01 | locus YEL061C, strain CIN8, stronger effect = lower value 1.01 | locus YER015W, strain faa2, stronger effect = lower value 0.939 | locus YER016W, strain bim1, stronger effect = lower value 0.996 | locus YER110C, stronger effect = lower value 1.03 | locus YER111C, strain swi4, stronger effect = lower value 1.01 | locus YER155C, strain BEM2, stronger effect = lower value 1.01 | locus YER167W, strain BCK2, stronger effect = lower value 0.926 | locus YFR010W, strain ubp6, stronger effect = lower value 1.05 | locus YGL078C, strain dbp3, stronger effect = lower value 1.02 | locus YGL086W, strain mad1, stronger effect = lower value 0.944 | locus YGL167C, strain pmr1, stronger effect = lower value 0.996 | locus YGL173C, strain kem1, stronger effect = lower value 0.923 | locus YGL227W, strain vid30, stronger effect = lower value 1.01 | locus YGL240W, strain doc1, stronger effect = lower value 0.982 | locus YGL248W, strain PDE1, stronger effect = lower value 0.962 | locus YGR078C, strain PAC10, stronger effect = lower value 0.879 | locus YGR135W, strain pre9, stronger effect = lower value 0.904 | locus YGR229C, strain SMI1, stronger effect = lower value 0.958 | locus YHR013C, strain ard1, stronger effect = lower value 0.948 | locus YHR027C, strain rpn1, stronger effect = lower value 0.961 | locus YHR030C, strain SLT2, stronger effect = lower value 0.95 and 0.954 | locus YHR079C, strain IRE1 (second series), stronger effect = lower value 0.998 | locus YHR079C, strain IRE1, stronger effect = lower value 0.988 | locus YHR094C, strain hxt1, stronger effect = lower value 1.03 | locus YHR129C, strain ARP1, stronger effect = lower value 1.01 | locus YHR200W, strain rpn10, stronger effect = lower value 0.965 | locus YIL066C, strain RNR3, stronger effect = lower value 0.865 | locus YIL073C, strain SPO22, stronger effect = lower value 0.807 | locus YIL125W, strain kgd1, stronger effect = lower value 1.03 | locus YIR030C, strain dcg1, stronger effect = lower value 1.04 | locus YJL092W, strain hpr5, stronger effect = lower value 0.97 | locus YJL095W, strain BCK1 (second series), stronger effect = lower value 0.935 | locus YJL115W, strain asf1, stronger effect = lower value 0.994 | locus YJL129C, strain trk1, stronger effect = lower value 0.935 | locus YJL134W, strain LCB3, stronger effect = lower value 1.01 | locus YJL154C, strain vps35, stronger effect = lower value 1.01 | locus YJL164C, strain tpk1, stronger effect = lower value 0.923 | locus YJL168C, strain set2, stronger effect = lower value 1.03 | locus YJL187C, strain SWE1 (second series), stronger effect = lower value 0.945 | locus YJR043C, strain POL32, stronger effect = lower value 0.991 | locus YJR066W, strain TOR1, stronger effect = lower value 0.866 | locus YJR075W, strain HOC1, stronger effect = lower value 0.933
0.754 (active) and 0.958 (inactive): locus YJL095W, strain BCK1, stronger effect = lower value
active: locus YAL026C, strain drs2, stronger effect = lower value 0.788 | locus YCL069W, strain vba3, stronger effect = lower value 0.897 | locus YDR137W, strain rgp1, stronger effect = lower value 0.518 | locus YDR195W, strain ref2 1.28 [resistant] | locus YDR392W, strain spt3, stronger effect = lower value 0.335 | locus YER155C, strain BEM2 (second series), stronger effect = lower value 0.774 | locus YGL253W, strain hxk2, stronger effect = lower value 0.9 | locus YGR252W, strain gcn5, stronger effect = lower value 0.65 | locus YHR142W, strain chs7, stronger effect = lower value 0.862 | locus YJL166W, strain qcr8, stronger effect = lower value 0.895

From PubChem BioAssay AID1159580 (chemical genetic matrix, 2015)
